# Measured values reported in ChEMBL document CHEMBL1961873, “Compounds: GSK PKIS; Assays: Nanosyn kinase panel” (2012).
# Assays:
# [1] = target: T1, Muscle, skeletal receptor tyrosine-protein kinase (Homo sapiens) (UniProt O15146); conditions: at 1 µM;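 also: reported value is the mean percent inhibition of MuSK kinase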
# T1 sequence (whole entry): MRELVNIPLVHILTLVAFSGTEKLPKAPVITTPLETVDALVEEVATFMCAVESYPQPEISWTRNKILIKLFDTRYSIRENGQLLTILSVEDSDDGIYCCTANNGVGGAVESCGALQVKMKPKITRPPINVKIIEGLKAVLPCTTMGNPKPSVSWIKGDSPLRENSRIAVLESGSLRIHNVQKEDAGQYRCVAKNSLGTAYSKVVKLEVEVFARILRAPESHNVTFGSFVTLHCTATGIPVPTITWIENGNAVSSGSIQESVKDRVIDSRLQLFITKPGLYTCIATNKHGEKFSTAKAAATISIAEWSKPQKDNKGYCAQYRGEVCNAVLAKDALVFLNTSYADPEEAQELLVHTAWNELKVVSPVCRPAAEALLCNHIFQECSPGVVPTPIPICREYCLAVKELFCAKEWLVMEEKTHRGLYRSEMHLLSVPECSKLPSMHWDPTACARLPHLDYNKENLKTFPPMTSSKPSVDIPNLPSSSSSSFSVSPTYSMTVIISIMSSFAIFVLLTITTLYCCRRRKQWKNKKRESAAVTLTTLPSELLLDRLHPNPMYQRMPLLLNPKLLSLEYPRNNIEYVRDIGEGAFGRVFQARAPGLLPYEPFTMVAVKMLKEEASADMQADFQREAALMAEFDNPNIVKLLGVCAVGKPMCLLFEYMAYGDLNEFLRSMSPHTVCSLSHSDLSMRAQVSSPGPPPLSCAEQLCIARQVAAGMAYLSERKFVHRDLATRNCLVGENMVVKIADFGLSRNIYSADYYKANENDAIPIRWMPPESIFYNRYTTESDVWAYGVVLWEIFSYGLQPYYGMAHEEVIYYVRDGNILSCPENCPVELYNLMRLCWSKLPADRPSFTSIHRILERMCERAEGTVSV
# [2] = target: Platelet-derived growth factor receptor alpha (Homo sapiens) (UniProt P16234); conditions: at 0.1 µM
# Platelet-derived growth factor receptor alpha (Homo sapiens), sequence (P16234 whole entry): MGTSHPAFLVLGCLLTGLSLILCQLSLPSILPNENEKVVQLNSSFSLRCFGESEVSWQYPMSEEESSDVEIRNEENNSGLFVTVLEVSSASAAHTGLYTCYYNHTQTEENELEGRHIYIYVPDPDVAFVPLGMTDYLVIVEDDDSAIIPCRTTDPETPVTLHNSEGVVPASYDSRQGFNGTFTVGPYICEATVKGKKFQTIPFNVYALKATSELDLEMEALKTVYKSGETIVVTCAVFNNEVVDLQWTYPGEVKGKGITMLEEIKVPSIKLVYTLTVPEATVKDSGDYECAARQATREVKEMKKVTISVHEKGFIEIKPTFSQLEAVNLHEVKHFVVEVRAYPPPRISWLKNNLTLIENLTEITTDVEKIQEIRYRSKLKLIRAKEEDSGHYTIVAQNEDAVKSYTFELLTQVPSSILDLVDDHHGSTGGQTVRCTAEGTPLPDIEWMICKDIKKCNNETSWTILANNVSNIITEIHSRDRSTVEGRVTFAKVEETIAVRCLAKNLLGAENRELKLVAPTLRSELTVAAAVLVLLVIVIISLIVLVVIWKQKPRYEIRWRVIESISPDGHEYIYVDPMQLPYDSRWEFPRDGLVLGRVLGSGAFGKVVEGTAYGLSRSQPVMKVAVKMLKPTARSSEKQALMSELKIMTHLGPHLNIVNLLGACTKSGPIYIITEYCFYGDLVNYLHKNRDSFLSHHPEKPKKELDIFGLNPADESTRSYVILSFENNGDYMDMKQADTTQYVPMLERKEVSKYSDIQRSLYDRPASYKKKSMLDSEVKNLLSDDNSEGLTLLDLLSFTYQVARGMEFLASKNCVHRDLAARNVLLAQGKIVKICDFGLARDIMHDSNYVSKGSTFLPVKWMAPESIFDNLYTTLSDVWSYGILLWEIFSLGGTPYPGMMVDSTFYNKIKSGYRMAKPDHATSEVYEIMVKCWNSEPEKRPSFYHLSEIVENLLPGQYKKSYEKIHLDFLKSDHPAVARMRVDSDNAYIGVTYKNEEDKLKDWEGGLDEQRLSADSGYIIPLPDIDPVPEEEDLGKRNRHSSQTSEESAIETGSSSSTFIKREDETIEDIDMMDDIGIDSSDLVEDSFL
# [3] = target: Platelet-derived growth factor receptor alpha (Homo sapiens) (UniProt P16234); conditions: at 1 µM
# [4] = test system: Platelet-derived growth factor receptor alpha (Homo sapiens), P16234 [D842V]; conditions: at 0.1 µM
# [5] = test system: Platelet-derived growth factor receptor alpha (Homo sapiens), P16234 [D842V]; conditions: at 1 µM
# [6] = test system: Platelet-derived growth factor receptor alpha (Homo sapiens), P16234 [T674I]; conditions: at 0.1 µM
# Platelet-derived growth factor receptor alpha (Homo sapiens), P16234 [T674I], sequence (P16234 whole entry T674I): as the sequence (P16234 whole entry) above, with T674I counted along it
# [7] = test system: Platelet-derived growth factor receptor alpha (Homo sapiens), P16234 [T674I]; conditions: at 1 µM
# [8] = test system: Platelet-derived growth factor receptor alpha (Homo sapiens), P16234 [V561D]; conditions: at 0.1 µM
# Platelet-derived growth factor receptor alpha (Homo sapiens), P16234 [V561D], sequence (P16234 whole entry V561D): as the sequence (P16234 whole entry) above, with V561D counted along it
# [9] = test system: Platelet-derived growth factor receptor alpha (Homo sapiens), P16234 [V561D]; conditions: at 1 µM
# [10] = target: Platelet-derived growth factor receptor beta (Homo sapiens) (UniProt P09619); conditions: at 0.1 µM
# [11] = target: Platelet-derived growth factor receptor beta (Homo sapiens) (UniProt P09619); conditions: at 1 µM
# [12] = target: Tyrosine-protein kinase FRK (Homo sapiens) (UniProt P42685); conditions: at 0.1 µM
# Tyrosine-protein kinase FRK (Homo sapiens), sequence (P42685 whole entry): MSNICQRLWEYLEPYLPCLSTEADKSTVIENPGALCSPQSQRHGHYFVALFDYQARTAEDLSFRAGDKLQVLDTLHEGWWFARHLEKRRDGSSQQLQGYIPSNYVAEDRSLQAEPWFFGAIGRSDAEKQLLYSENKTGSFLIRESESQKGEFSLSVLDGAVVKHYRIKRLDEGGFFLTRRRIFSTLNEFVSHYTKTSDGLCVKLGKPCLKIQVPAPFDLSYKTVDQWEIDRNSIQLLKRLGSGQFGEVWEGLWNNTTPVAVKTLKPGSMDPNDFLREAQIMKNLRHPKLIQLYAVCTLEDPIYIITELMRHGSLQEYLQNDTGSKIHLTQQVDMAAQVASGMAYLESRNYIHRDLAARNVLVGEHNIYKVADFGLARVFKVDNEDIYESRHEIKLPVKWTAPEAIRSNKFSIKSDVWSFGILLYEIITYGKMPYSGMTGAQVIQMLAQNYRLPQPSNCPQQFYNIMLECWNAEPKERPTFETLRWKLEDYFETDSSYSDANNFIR
# [13] = target: Tyrosine-protein kinase FRK (Homo sapiens) (UniProt P42685); conditions: at 1 µM
# [14] = target: Protein-tyrosine kinase 2-beta (Homo sapiens) (UniProt Q14289); conditions: at 0.1 µM
# [15] = target: Protein-tyrosine kinase 2-beta (Homo sapiens) (UniProt Q14289); conditions: at 1 µM
# [16] = target: Proto-oncogene tyrosine-protein kinase receptor Ret (Homo sapiens) (UniProt P07949); conditions: at 0.1 µM
# [17] = target: Proto-oncogene tyrosine-protein kinase receptor Ret (Homo sapiens) (UniProt P07949); conditions: at 1 µM
# [18] = test system: Proto-oncogene tyrosine-protein kinase receptor Ret (Homo sapiens), P07949 [V804L]; conditions: at 0.1 µM
# Proto-oncogene tyrosine-protein kinase receptor Ret (Homo sapiens), P07949 [V804L], sequence (P07949 whole entry V804L): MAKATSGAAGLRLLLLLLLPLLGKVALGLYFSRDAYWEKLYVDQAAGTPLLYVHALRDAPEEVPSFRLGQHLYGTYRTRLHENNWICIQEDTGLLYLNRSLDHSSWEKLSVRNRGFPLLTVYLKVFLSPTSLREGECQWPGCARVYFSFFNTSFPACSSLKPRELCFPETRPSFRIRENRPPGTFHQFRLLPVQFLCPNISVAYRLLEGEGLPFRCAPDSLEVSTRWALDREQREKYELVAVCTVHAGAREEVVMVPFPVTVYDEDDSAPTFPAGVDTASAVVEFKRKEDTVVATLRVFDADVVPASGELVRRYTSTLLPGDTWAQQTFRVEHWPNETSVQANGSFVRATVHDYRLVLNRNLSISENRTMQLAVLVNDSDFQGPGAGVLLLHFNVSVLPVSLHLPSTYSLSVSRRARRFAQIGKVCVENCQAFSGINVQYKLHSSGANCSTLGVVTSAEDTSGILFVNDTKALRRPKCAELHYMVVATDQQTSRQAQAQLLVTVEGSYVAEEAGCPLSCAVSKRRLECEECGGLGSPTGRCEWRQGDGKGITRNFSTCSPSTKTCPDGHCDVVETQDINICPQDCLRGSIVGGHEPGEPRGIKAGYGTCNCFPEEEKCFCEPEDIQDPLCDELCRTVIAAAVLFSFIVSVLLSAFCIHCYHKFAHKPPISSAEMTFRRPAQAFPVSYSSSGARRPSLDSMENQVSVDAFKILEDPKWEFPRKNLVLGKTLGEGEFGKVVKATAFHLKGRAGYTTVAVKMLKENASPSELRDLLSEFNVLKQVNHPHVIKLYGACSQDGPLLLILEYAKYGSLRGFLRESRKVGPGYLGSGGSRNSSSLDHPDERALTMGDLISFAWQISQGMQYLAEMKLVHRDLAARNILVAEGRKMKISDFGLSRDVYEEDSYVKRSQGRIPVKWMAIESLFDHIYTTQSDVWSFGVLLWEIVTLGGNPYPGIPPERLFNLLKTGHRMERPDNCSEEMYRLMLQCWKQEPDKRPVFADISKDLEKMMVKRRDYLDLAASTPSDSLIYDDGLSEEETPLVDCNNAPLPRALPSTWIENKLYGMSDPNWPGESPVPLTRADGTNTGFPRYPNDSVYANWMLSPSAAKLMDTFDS
# [19] = test system: Proto-oncogene tyrosine-protein kinase receptor Ret (Homo sapiens), P07949 [V804L]; conditions: at 1 µM
# [20] = test system: Proto-oncogene tyrosine-protein kinase receptor Ret (Homo sapiens), P07949 [Y791F]; conditions: at 0.1 µM
SMILES,inhibition [1],inhibition [2],inhibition [3],inhibition [4],inhibition [5],inhibition [6],inhibition [7],inhibition [8],inhibition [9],inhibition [10],inhibition [11],inhibition [12],inhibition [13],inhibition [14],inhibition [15],inhibition [16],inhibition [17],inhibition [18],inhibition [19],inhibition [20]
CS(=O)(=O)Nc1ccc(N/C=C2\C(=O)Nc3ccccc32)cc1,35.9%,9.58%,41.9%,2.98%,18%,11.1%,62.5%,15%,51%,6.47%,38%,-0.66%,0.76%,-3.21%,20.1%,10.4%,49.4%,17.9%,66.2%,8.53%
Cc1nn(C)c2cc(N(C)c3ccnc(Nc4cccc(S(N)(=O)=O)c4)n3)ccc12,6.58%,22.9%,61.2%,7.33%,36.1%,5.29%,15.1%,23.2%,70.1%,18.2%,61.6%,3.71%,11.6%,9.35%,17.8%,11.9%,39%,5.4%,34.2%,12.6%
Cn1cc(C=C2C(=O)Nc3cccnc32)c2ccccc21,12.8%,19.5%,65.3%,9.02%,47.1%,5.86%,20.2%,12.4%,58.7%,12.5%,42%,0.71%,3.75%,5.59%,25.2%,,,,,
COc1cc2ncn(-c3cc(O[C@@H](C)c4ccccc4Cl)c(C(N)=O)s3)c2cc1OC,14.1%,37.9%,73.8%,27%,77.1%,7.94%,50%,32.4%,81.5%,29.8%,68.2%,5.42%,4.28%,-0.4%,14%,33.6%,72.1%,8.18%,38.3%,32.5%
NCc1ccc(-c2nc(-c3ccc(Cl)c(O)c3)c(-c3ccncc3)[nH]2)cc1,2.08%,6.86%,25.6%,6.11%,31%,2.74%,2.2%,5.6%,25.9%,7.07%,31%,5.22%,35.3%,3.97%,-0.14%,47.6%,76.6%,1.17%,7.47%,39.5%
CC1=C(C(=O)Nc2ccc3[nH]ncc3c2)C(c2ccc(F)cc2)NC(=O)N1 (centres undefined),5.88%,4.38%,10.7%,1.76%,3.2%,3.58%,3.03%,3.01%,3.64%,3.65%,6.86%,1.9%,1.47%,10.1%,8.37%,6.58%,35%,6.27%,35.5%,8.37%
Cc1cc(O)cc(C)c1/C=C/c1cncc(-c2nn[nH]n2)c1,2.94%,10.7%,50.9%,2.87%,22.2%,7.51%,5.59%,12.1%,59.3%,9.66%,49.5%,6.95%,33.8%,12.8%,12.1%,1.14%,9.47%,8.88%,9.42%,3.32%
Cc1nnc(-c2ccc(C)c(-c3ccc(C(=O)Nc4cccc(C#N)c4)cc3)c2)o1,2.91%,7.61%,15.8%,0.78%,2.5%,3.31%,6.79%,3.46%,5.28%,6.49%,10.9%,2.05%,2.02%,4.97%,6.48%,7.9%,12.9%,4.42%,8.03%,4.58%
NS(=O)(=O)c1cccc(-c2ccc3c(NC(=O)C4CC4)n[nH]c3c2)c1,4.13%,3.24%,9.75%,1.86%,7.06%,-0.86%,1.24%,3.88%,6.54%,0.91%,5.08%,0.47%,1.64%,-7.23%,5.72%,2.41%,1.62%,-0.14%,-1.66%,-2.8%
COc1ccc(-c2nn3ncccc3c2-c2ccnc(Nc3ccc(Cl)c(C(F)(F)F)c3)n2)cc1,1.1%,3.58%,7.86%,0.96%,1.8%,3.16%,5.2%,3.43%,3.24%,2.18%,5.76%,1.65%,0.79%,5.54%,10.5%,2.17%,-0.91%,2.33%,6.71%,2.51%
CC(=O)Nc1cccc(C#Cc2cncnc2Nc2ccc(OCc3cccc(F)c3)c(Cl)c2)n1,2.93%,2.49%,8.73%,1.14%,2.21%,-0.15%,-0.14%,3.24%,1.4%,6.88%,9.6%,0.61%,1.2%,-2.77%,8.14%,-1.11%,2.59%,0.14%,10.2%,0.37%
Nc1nc(-c2ccccn2)c(-c2ccc3ncccc3n2)s1,4.69%,5.63%,11.4%,1.02%,1.79%,3.45%,7.4%,-0.56%,-1.5%,6.46%,7.71%,2.13%,1.57%,8.82%,12.2%,1.19%,4.76%,1.3%,5.95%,2.3%
O=C1NC(=O)C(N2CCc3ccccc32)=C1c1ccc(Cl)cc1,3.86%,13.4%,15.4%,3.39%,6.57%,10.4%,7.21%,3.93%,6.68%,,8.69%,2.55%,3.4%,8.33%,7.03%,2.35%,10.1%,7.17%,9.11%,11.4%
CS(=O)(=O)CCN(CC#N)Cc1ccc(-c2ccc3ncnc(Nc4ccc(OCc5cccc(F)c5)c(Cl)c4)c3c2)o1,1.87%,5.88%,10.3%,1.15%,3.78%,1.63%,5.75%,1.15%,4.06%,4.64%,6.45%,1.47%,2.48%,3.85%,9.33%,0.24%,2.76%,1.02%,3.35%,2.36%
